Source: PubChem BioAssay AID1745848 (National Center for Advancing Translational Sciences (NCATS), 2022)
Screen size: about 2,100 compounds; about 940 (45%) were called active. Roughly 48% stayed inconclusive and do not appear here. The set was probably picked from earlier hits. The list shows a part of the results. Unmarked numbers belong to inactive results. Calls come from the whole dose curve; as a rule, active = well fitted inhibition curve with a large enough effect; inconclusive = small, poorly fitted or top-dose-only effect; inactive = no such curve, though single readings can be large or run the other way.

Test: Confirmatory qHTS for Inhibitors of ATXN expression; note: nearly all actives have a fitted effect of over 65% in size;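 for activity change, negative = inhibition: 0% = DMSO vehicle wells and -100% = medium-only wells without cells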
Details: ATXN2-luciferase reporter cells, luminescence, 24 h; series mostly up to 11.5 µM; activity change, negative = inhibition: at the top concentration
How it was run: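 Cells carrying ATXN2-luciferase reporter exposed 24 h at 37 C to compound. Viability then read by CellTiter-Fluor (25 uM GF-AFC, 30 min), followed by SteadyGlo luminescence; medium-only wells set 100% inhibition.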
Potency is the fitted concentration of half-maximal effect.

Row | SMILES | Potency | activity change, negative = inhibition [%]
1 | Cc1ccc2c(Cl)cc(Cl)c(O)c2n1 | 5.62 µM (active) | –
2 | O=C(N/N=C(\c1ccccc1)c1ccccn1)c1ccccc1Cl | 3.55 µM (active) | –
3 | CCOC(=O)c1cnc(-n2nc(C)cc2C)nc1NNc1cc(C)nc(-c2ccccc2)n1 | 3.55 µM (active) | –
4 | Cn1ncc2c(Nc3cccc(Cl)c3)nc(Nc3cccc(Cl)c3)nc21 | 28.2 µM (active) | –
5 | CC(C)(C)c1ccc(OCCCC(=O)NNC(=O)c2ccccc2O)cc1 | 25.1 µM (active) | –
6 | COc1cccc(/C=N/n2c(N)c(S(=O)(=O)c3cccs3)c3nc4ccccc4nc32)c1OC | 14.1 µM (active) | –
7 | CCOC(=O)c1c(-c2ccccc2)oc2cc(CN(C)C)c(O)c(CN(C)C)c12 | 3.16 µM (active) | –
8 | Cc1ncc(CO)c(/C=N/Nc2ccc(C(F)(F)F)cn2)c1O | 3.55 µM (active) | –
9 | CCOC(=O)C1CCN(c2cc3c(cc2NC(=O)c2ccccc2OCC)n(C)c(=O)n3C)CC1 | 28.2 µM (active) | –
10 | O=C(/C=C/c1ccccc1)NC(=S)NNC(=O)c1cnccn1 | 7.94 µM (active) | –
11 | Cc1ccc(C(C)C)c(OCc2ccc(C(=O)N/N=C/c3ccc(O)c(O)c3)cc2)c1 | 2.51 µM (active) | –
12 | COc1ccccc1-c1cc2nc(-c3ccccc3)cc(N3CCN(C(=O)c4ccoc4)CC3)n2n1 | 12.6 µM (active) | –
13 | O=C1N/C(=N/N=C/c2ccccc2O)SC1Cc1ccc(F)cc1 (configuration not stated) | 15.8 µM (active) | –
14 | NC(COCc1ccccc1)c1csc(Nc2ccc(C(F)(F)F)cn2)n1 (configuration not stated) | 31.6 µM (active) | –
15 | O=C(Oc1c(CN2CCOCC2)cc(Cl)c2cccnc12)c1cccs1 | 11.2 µM (active) | –
16 | CCn1c2ccccc2c2cc(NC(=O)COC(=O)c3cc(S(=O)(=O)N4CCCCC4)ccc3Cl)ccc21 | 1.58 µM (active) | –
17 | O=C(CSc1n[nH]c(-c2ccccn2)n1)Nc1ccc(Cl)cc1 | 1.26 µM (active) | –
18 | COC1=C(c2ccccc2)C(=O)c2ccccc2C1=O | – | -16.5
19 | C=CCN(C(=O)CSc1nc2c(sc3ccccc32)c(=O)n1CCN(CC)CC)c1ccccc1 | 28.2 µM (active) | –

Row | SMILES | Potency | activity change, negative = inhibition [%]
20 | Cc1ccc2nc(N(CCCN(C)C)C(=O)c3ccc(S(=O)(=O)N4CCCCCC4)cc3)sc2c1 | 3.16 µM (active) | –
21 | COc1ccc(O)c(/C=N/NC(=O)CSc2nnc(C)n2-c2ccccc2)c1 | 2.82 µM (active) | –
22 | Cc1cc(Cl)c(C(=O)Nc2cccc(C(F)(F)F)c2)c(C)n1 | 11.2 µM (active) | –
23 | O=C(CCCN1C(=O)/C(=C/c2ccccc2Cl)SC1=S)NNC(=O)c1ccc(Cl)cc1 | 3.55 µM (active) | –
24 | Cn1nnnc1Sc1ncnc2scc(-c3ccccc3Cl)c12 | 3.16 µM (active) | –
25 | COc1ccc(C(=O)c2sc(Nc3ccccc3)nc2N)cc1OC | 28.2 µM (active) | –
26 | Cn1c(SCC(=O)N/N=C/c2ccc([N+](=O)[O-])s2)nnc1-c1ccccc1 | 17.8 µM (active) | –
27 | CCc1nc2ccccc2c(C(=O)OCC(=O)Nc2ccc(NC(C)=O)cc2)c1C | – | -25.1
28 | COc1ccc(C(=O)Nn2c(SCC(=O)c3ccccc3)nc3ccccc3c2=O)cc1 | 15.8 µM (active) | –
29 | COc1cc2c3nnc(-c4ccc(F)cc4)c-3cn(Cc3ccccc3F)c2cc1OC | 2 µM (active) | –
30 | Cc1[nH]n(-c2cccc3ccccc23)c(=O)c1/C=N/NC(=O)c1cccc([N+](=O)[O-])c1 | 7.94 µM (active) | –
31 | O=[N+]([O-])c1ccc(/C=N/N=C/c2ccc([N+](=O)[O-])o2)o1 | 6.31 µM (active) | –
32 | Cc1nc(SCC(=O)Nc2ccc(S(=O)(=O)N3CCOCC3)cc2)c2c(C)c(C)sc2n1 | 3.98 µM (active) | –
33 | COc1ccc(NS(=O)(=O)c2ccc(C(=O)Nc3c(C)n(C)n(-c4ccccc4)c3=O)cc2)cc1 | – | -4.47
34 | CCOC(=O)c1c(NC(=O)COC(=O)CNC(=O)c2ccco2)sc(C)c1C | 2.51 µM (active) | –
35 | CCCCOc1ccc(C(=O)NNC(=O)c2cnccn2)cc1OC | 17.8 µM (active) | –
36 | O=C(CSc1n[nH]c(-c2ccccn2)n1)Nc1ccc(F)cc1 | 8.91 µM (active) | –
37 | CCOC(=O)c1ccc(NC(=O)C2CCCN(S(=O)(=O)c3ccc(F)cc3)C2)cc1 (configuration not stated) | 28.2 µM (active) | –
38 | NNC(=O)c1sc2cc(C(F)(F)F)cnc2c1-c1cccs1 | 28.2 µM (active) | –

Row | SMILES | Potency | activity change, negative = inhibition [%]
39 | CC(CCc1ccccc1)NC(=O)c1ccc(C(=O)NC(C)CCc2ccccc2)cc1 (configuration not stated) | 1.58 µM (active) | –
40 | NC(Cc1ccc(Cl)cc1)c1csc(NC(=O)Nc2ccccc2-c2ccccc2)n1 (configuration not stated) | 3.16 µM (active) | –
41 | O=[N+]([O-])c1ccccc1S(=O)(=O)Nc1cccc2cccnc12 | 10 µM (active) | –
42 | O=C1C=CCC(/C=C/c2ccccc2)O1 (configuration not stated) | 6.31 µM (active) | –
43 | COc1cc(NC(=O)c2cccc3c(-c4cccnc4)coc23)cc(OC)c1OC | 3.55 µM (active) | –
44 | COc1ccccc1N1CCN(Cc2ccc(O)c3ncccc23)CC1 | 0.562 µM (active) | –
45 | C=CCn1c(CNc2ccc(C)cc2)nnc1SCC(=O)N/N=C/c1ccc(O)cc1O | 10 µM (active) | –
46 | CCN(CC)S(=O)(=O)c1cccc(NC(=O)Nc2cccc(C(F)(F)F)c2)c1 | 1.78 µM (active) | –
47 | Cc1ccc(-c2nc3ccc(Cl)cn3c2CC(C)(C)C)cc1 | – | -10.7
48 | O=C(NN=Cc1ccc(O)cc1O)c1ccccc1NS(=O)(=O)c1cccs1 | 2.82 µM (active) | –
49 | COc1cc(/C=N/Nc2snc(SC)c2C#N)cc(OC)c1OC | 3.16 µM (active) | –
50 | COc1ccc(CC(=O)Nc2nc(-c3ccc(F)c(F)c3)cs2)cc1OC | 4.47 µM (active) | –
51 | COc1ccc(Cn2cc3c(-c4ccc(F)cc4)nnc-3c3cc(OC)c(OC)cc32)cc1 | 1.78 µM (active) | –
52 | O=C(NCC1CCCO1)c1cccc(Oc2ccc([N+](=O)[O-])cc2Cl)c1 (configuration not stated) | – | -23.8
53 | O=C(c1cccc(Cl)c1)c1nn(-c2ccccc2)c(=O)cc1C(F)(F)F | 31.6 µM (active) | –
54 | O=C(COc1ccccc1)NCC(=O)N/N=C/c1ccc(O)cc1O | 15.8 µM (active) | –
55 | Cc1[nH]c2ccccc2c1C1=NNC(=Nc2ccc(F)cc2)SC1 | 31.6 µM (active) | –
56 | COc1ccc(/C=C2\SC(=S)N(CCCC(=O)NNC(=O)c3ccccc3O)C2=O)cc1 | 3.98 µM (active) | –
57 | COc1ccc([C@@]2(C(C)C)ON(c3ccccc3C(F)(F)F)C2=O)cc1 | – | -15.7
